Sampled rows, rich in hits. Any-hit rate of the full collection: about 19%.
MCF10A rerep: DNA re-replication induction in MCF 10a cells | MCF 10A DNA re-replication, Hoechst nuclear intensity, 48 h | actives 2.9% (n = 350,000) | AID 624296 | Potency, µM (titrated, usually from 46.1 µM), actives largely listed as activators; further: nearly all actives have a fitted effect of over 50% in size
BCR signal inh: blocks chronic active B-cell receptor signaling | ABC-DLBCL IkBa-CBG/CBR reporter, luminescence ratio, 4 h | Potency, µM (highest dose often 46.1 µM), actives largely listed as inhibitors | actives 0.05% (n = 340,000) | AID 493014; active means well fitted inhibition curve with a large enough effect in the signal ratio, with a control signal flat, not every such curve was filed as active; inconclusive means small, poorly fitted or top-dose-only effect, or effect the other way, or a change in a side signal; the % refers to the signal ratio
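TMD8 human ABC-DLBCL cells with doxycycline-inducible IκBα–green luciferase fusion and unfused red luciferase, in 0.5% FBS medium; compounds up to 46 uM, 4 h at 37C. Green/red luminescence ratio, filter-overlap corrected, fitted to concentration-response curves.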
IL1B secr inh: blocks inflammasome-driven IL-1 beta release; actives 4.7% (n = 360,000); AID 743279; THP-1 LPS/ATP IL-1B secretion, AlphaLISA, 16 h; active compounds read low; activity change, % at 57.5 µM; in the data active means activity change below about -50%; inconclusive means mostly about -30% to -49%
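Secreted IL-1B measured by AlphaLISA bead assay after 16 h compound exposure of THP-1 cells; compounds (final up to 57.5 uM) added 1 h before LPS (250 ng/mL) and ATP (1.25 mM) stimulation; lower signal means less secretion.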
TDP1 cell CPT: growth inhibition of DT40 Tdp1-/-;hTDP1 cells with camptothecin (screen for TDP1 inhibitors) | chicken DT40 Tdp1-/-;hTDP1 cells + 20 nM CPT, ATP luminescence, 48 h | Potency, µM (series often up to 46.2 µM), usual class: inhibitors | actives 12% (n = 420,000); further: nearly all actives have a fitted effect of over 55% in size
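Chicken DT40 Tdp1-/- cells complemented with human TDP1, 400 cells/well, exposed to compounds plus 20 nM camptothecin for at least 48 h at 37 C; viability read as ATP content by CellTiter-Glo luminescence.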
TDP1 cell noCPT: qHTS for Inhibitors of human tyrosyl-DNA phosphodiesterase 1 (TDP1): qHTS in cells in absence of CPT; Potency, µM (highest dose often 46.2 µM), most hits filed as inhibitors; DT40 Tdp1-/- hTDP1 cells, no CPT, ATP luminescence, 48 h; actives 15% (n = 420,000); AID 686978, 2013; further: nearly all actives have a fitted effect of over 55% in size
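Growth of hTDP1-complemented DT40 Tdp1-knockout cells is measured by ATP luminescence after at least 48 hr compound exposure at 37 °C, with DMSO substituting for the 20 nM CPT used in the parallel screen.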
SW480 rerep: induces DNA re-replication in SW480 colon adenocarcinoma cells | SW480 DNA re-replication, Hoechst DNA content imaging, 48 h | Potency, µM (series often up to 46.1 µM), usual class: activators | actives 1.8% (n = 340,000) | AID 624297; further: nearly all actives have a fitted effect of over 55% in size
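250 cells/well; 23 nL cpd via pin tool; 48 hr, 37 C, 5% CO2; Hoechst 40 min; imager read of total nuclear intensity, ex 405/em 500-530 nm.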
A number is an active result; n = inactive; u = inconclusive; x = no result shown; ! = not confirmed by another sample; [ ] = remark or other dose. Unless noted, the call rests on the fitted dose curve; in most records, active means well fitted curve in the direction sought with a large enough effect; inconclusive means small, poorly fitted or top-dose-only effect, or another doubt; inactive means no such curve, though single readings can be large; an effect the other way counts as inactive or inconclusive.

SMILES	MCF10A rerep	BCR signal inh	IL1B secr inh	TDP1 cell CPT	TDP1 cell noCPT	SW480 rerep
Cc1ccccc1NC(=O)c1cnn(-c2ccccc2)c1C	u	u	u	n	n	n
COc1ccc(CNC(=O)Nc2cccc3ccccc23)cc1	n	n	n	n	n	n
Cc1cccn2c(=O)c(-c3nnn[nH]3)cnc12	n	x	x	n	n	n
COc1cc(NC(=O)COCc2cc(-c3ccc(F)cc3)on2)cc(OC)c1OC	x	x	x	13µM	9.2µM	x
O=C1c2ccccc2-c2onc3c(Br)cc(NC4CCCCC4)c1c23	x	x	x	n	n	x
COc1cc(OC)cc(-c2nc3nc(C)c(CCC(=O)Nc4ccc(F)cc4F)c(C)n3n2)c1	x	x	x	u	13µM	x
COc1ccc(-c2csc(N(CCCN(C)C)C(=O)c3ccc(OC)c(OC)c3)n2)cc1	x	x	n	u	n	x
CN(Cc1ccco1)c1ncnc2ccc(-c3cccc(Cl)c3)cc12	x	n	x	x	x	x
O=C(NCCc1csc(-c2ccccc2)n1)c1ccc(Br)o1	n	n	n	u	21µM	n
C#Cc1ccc(NC(=O)C2(C)CCN2C(=O)Cc2ccc(C(C)(C)C)cc2)cc1 (configuration not stated)	x	x	n	21µM	u	x
CCOC(=O)C1(C)CCN1C(=O)c1cccc(C(F)(F)F)c1 (configuration not stated)	x	x	n	n	n	x
CC(=O)O[C@H]1[C@H](O)[C@H](Oc2c(O)c(C)c3c4c2[C@@H](C)CC[C@@H]4[C@@H](C)C[C@H]3C=C(C)C)O[C@@H](C)[C@H]1O	u	u	-77.4	u	18.4µM	n
O=C(NCCc1ccncc1)C12CC3CC(CC(C3)C1)C2	n	u	n	u	u	n
O=C(NCC1CCCO1)C1CCN(C2CCN(CCCC3CCCC3)CC2)CC1 (configuration not stated)	16µM	n	n	15µM	23µM	u
CCc1nc2ccc(C(=O)Nc3cccc(NS(C)(=O)=O)c3)cn2c1N(C)C(=O)c1cccc(OC)c1	x	x	-78	n	n	x
CC(/C=C/c1ccccc1)=N\NC(N)=S	n	u	n	18µM	21µM	n
CCC(CC)NC(=O)CSc1ccc(S(=O)(=O)N2CCCCC2)cn1	n	n	n	u	u	n
Cc1ccc(-n2nc3c(N4CCC(C(=O)N5CCCCC5)CC4)nnc(C)c3c2C)cc1	x	x	x	u	23.1µM	x
CCOc1ccc(Cl)cc1S(=O)(=O)N1CCC(C(=O)NCc2ccco2)CC1	n	n	n	n	n	n
OC(c1cccnc1)c1ccc2c(c1)CN(Cc1cccc3c1OCO3)CCO2 (configuration not stated)	x	x	x	n[9.04 µM]	n	x
S=C1SCN(Cc2ccccc2)CN1Cc1ccccc1	33µM	u	n	8.4µM	u	u
COc1ccc(C(O)c2nc(-c3cccc(C(=O)O)c3)cs2)cc1 (configuration not stated)	x	x	n	n	n	x
Cc1cccc(NC(=O)CNC(=O)CSc2nc(N)cc(N)n2)c1C	n	n	n	n	n	n
CN(c1ccccc1)S(=O)(=O)c1ccc(Cl)c(C(=O)Nc2ccc(N3CCOCC3)cc2)c1	n	n	n	3.26µM	1.64µM	n
COc1c(OC(C)=O)ccc(/C=C/c2ccc3cccc(OCc4ccccc4)c3n2)c1[N+](=O)[O-]	n	u	-50	15µM	15µM	n
SMILES	MCF10A rerep	BCR signal inh	IL1B secr inh	TDP1 cell CPT	TDP1 cell noCPT	SW480 rerep
CSc1nsc(/C=C/Nc2ccc(C)c(C)c2)c1C#N	1.16µM	n	n	u	u	18.4µM
COc1cc(=O)n2c(c1C(=O)NCc1ccco1)CCN(Cc1cc3ccccc3[nH]1)CC2	x	x	x	n	n	x
COc1ccc(N(C)C(=O)CCn2cnc3onc(-c4ccc(F)cc4)c3c2=O)c(OC)c1	x	x	x	21µM	13µM	x
O=C(CSc1ccc(-c2cccc([N+](=O)[O-])c2)nn1)N1CCCC1	n	n	n	n	n	n
CC(Oc1ccccc1)C(=O)N1CCN(S(=O)(=O)c2ccc(OC(F)(F)F)cc2)CC1 (configuration not stated)	x	x	n	18.4µM	u	x
COc1cccc(-c2nnc(-c3ccccc3NC(=O)c3cccc(C(F)(F)F)c3)o2)c1	x	x	x	n	n	x
O=C1N/C(=N/N=C/c2ccco2)SC1Cc1ccccc1 (configuration not stated)	n	n	n	n	u	n
CCN(CC(=O)Nc1ccc(NC(C)=O)cc1)C(=O)Cc1ccc(S(=O)(=O)N2CCOCC2)s1	n	n	n	n	n	n
O=C1CCc2cc(S(=O)(=O)Nc3ccccc3F)cc3c2N1CCC3	n	n	n	n	n	n
CCC(C)(C)NC(=O)C(c1ccc(OC)cc1)N(Cc1cccs1)C(=O)CCC(=O)Nc1cc(C)on1 (configuration not stated)	u	n	n	18µM	u	n
COc1cc(SC)ccc1C(=O)Nc1ncc(Cl)cc1Cl	n	u	n	n	n	u
Cc1cn(C2CCCCC2)c(=O)[nH]c1=O	n	x	n	n	n	n
CN(CC1CCN(CCc2cccc(C(F)(F)F)c2)CC1)C(=O)c1ccc(F)cc1F	n	n	-50.5	u	u	n
COc1ccc(NC(=O)C(c2ccc(C)cc2)N(C)C(=O)c2cnccn2)cc1 (configuration not stated)	n	n	n	n	n	n
CCOc1cc(C(=O)NCCc2csc3nc(-c4ccccc4F)nn23)cc(OCC)c1OCC	x	x	x	23.1µM	u	x
C=CCOc1ccccc1CNCCNC(=O)c1nonc1N	n	n	n	n	n	n
COc1cccc([C@@H]2Oc3ccc(OC)cc3C(=O)[C@H]2O)c1	u	n	n	6.5µM	12µM	u
COc1ccc(-c2nc3ccccc3s2)cc1NC(=O)c1ccccc1OC	x	x	x	5.2µM	21µM	x
O=C(CCC1CCCN(C(=O)c2ccc3[nH]ccc3c2)C1)N1CCN(c2ccccn2)CC1 (configuration not stated)	n	n	u	23µM	21µM	n
Nc1ncnc2c1nc(Cl)n2[C@@H]1O[C@H](CO)[C@@H](O)[C@@H]1O	x	x	x	1µM	5.01µM	x
Cc1ccc(C(=O)N2CCCC(CCC(=O)N3CCN(c4ccccn4)CC3)C2)cc1 (configuration not stated)	n	n	u	u	u	n
COc1ccc(Cn2nnnc2C(c2ccc3ncccc3c2)N2CCN(C3CCCCC3)CC2)cc1 (configuration not stated)	u	n	n	u	u	n
COCC(C)n1c(SCC(=O)Nc2sccc2C(N)=O)nc2ccccc2c1=O (configuration not stated)	u	u	n	20.6µM	7.31µM	n
CC1CCN(C(=O)CSc2nnc(CNC(=O)c3ccc(S(=O)(=O)N(C)C)cc3)o2)CC1	n	n	n	u	n	n
